Measurements taken from PubChem BioAssay (EPA / NIEHS).
The source made the active and inactive calls. How the source made its calls: active means hit-call score of the fitted dose curve at least 0.9, where 1 is the maximum; inactive means score below 0.9.

Each molecule was assayed on Vascular endothelial growth factor receptor 2 (Homo sapiens) (UniProt P35968) (assay: BSK_4H_VEGFRII: BioMAP Diversity Plus: 4H Assay for Vascular endothelial growth factor receptor 2 (VEGFR2) Biomarker Activity (AID 2283031)). Details: primary human endothelial cells (HUVEC); actives raise or lower the signal.
Procedure, shortened: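 Primary human umbilical vein endothelial cells in the BioMAP 4H system were dosed with test chemical, and 24 h later VEGFRII was measured by ELISA. Activity was fitted bidirectionally against DMSO as negative control and baseline.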
In the case of `COc1ccc(OC(F)(F)F)cc1CN[C@H]1CCCN[C@H]1c1ccccc1`, the outcome is reported as “inactive”. With `CC(COCC(C)OC(=O)c1ccccc1)OC(=O)c1ccccc1` (stereo unspecified) the outcome was “inactive”. In the case of `Cc1occc(=O)c1O`, the outcome is reported as “inactive”. For `O=C(O)c1[nH]n(-c2ccc(S(=O)(=O)O)cc2)c(=O)c1N=Nc1ccc(S(=O)(=O)O)cc1`, the outcome was “inactive”.

The molecules below were run on Human Leukocyte Antigen - DR isotype (HLADR), HLA-DRA (gene 3122) (assay: BSK_BE3C_HLADR: BioMAP Diversity Plus: BE3C Assay for Human Leukocyte Antigen - DR isotype (HLADR) Biomarker Activity (AID 2283032)). Details: primary human bronchial epithelial cells; actives raise or lower the signal.
Procedure, shortened: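 Human primary bronchial epithelial cells in the BE3C system were exposed to chemicals for 24 h, after which HLA-DR levels were quantified by ELISA. Activity was fitted bidirectionally, gain or loss of signal, against DMSO as negative control and baseline.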
With `CS(=O)(=O)c1ccc([C@@H](C[C@H]2CCC(=O)C2)C(=O)Nc2cnccn2)cc1Cl` the outcome was “inactive”. In the case of `O=C(O)CN(CC(=O)O)CC(=O)O`, the outcome is reported as “inactive”. `CC1(C)C(=O)NC(=O)N1CO` was tested, and the outcome was “inactive”. With `CC(C)c1cccc(C(C)C)c1NC(=O)NS(=O)(=O)c1cc(C(C)(C)O)co1` the outcome was “inactive”. In the case of `CCCC(=O)O`, the outcome is reported as “inactive”. In the case of `C=CCCCCCCCCCCCC`, the outcome is reported as “inactive”. With `CCCCC(CC)COP(=O)(OCC(CC)CCCC)OCC(CC)CCCC` (stereo unspecified) the outcome was “inactive”. `NC1CCCCC1` was tested, and the outcome was “inactive”. `CC(=O)CC(c1ccccc1)c1c(O)c2ccccc2oc1=O` (stereo unspecified) was tested, and the outcome was “inactive”. For `C=CCc1ccc(OC)c(OC)c1`, the outcome was “inactive”. `CC(C)OC(=O)C(C)(C)Oc1ccc(C(=O)c2ccc(Cl)cc2)cc1` was tested, and the outcome was “inactive”. For `CCCCCCCCCC[N+](C)(C)[O-]`, the outcome was “inactive”. With `CCCCCCCC(=O)OC` the outcome was “inactive”. With `Oc1ccc(O)cc1` the outcome was “inactive”. For `CSc1ccc(Oc2ccc(S(N)(=O)=O)cc2CN(C)C)cc1C`, the outcome was “inactive”. For `CCc1cc(C2=C(C(=O)O)N(c3ccccc3C(F)(F)F)S(=O)(=O)c3ccccc32)cc2c1OCO2`, the outcome was “inactive”. `NCCOCCOCCN` was tested, and the outcome was “inactive”. `S=c1[nH]c2ccccc2s1` was tested, and the outcome was “inactive”. With `O=C(N[C@@H](c1ccccc1)[C@@H]1CCCCN1)c1cccc(C(F)(F)F)c1Cl` the AC50 was 33.2 µM (active). For `O=C1CCCCC1`, the outcome was “inactive”. `Cc1ccc(C(C)(C)C)c(O)c1` was tested, and the outcome was “inactive”. With `CCN(CC)CCOc1ccc(C(=C(Cl)c2ccccc2)c2ccccc2)cc1` the AC50 was 15.2 µM (active). `CC(=O)[C@@]1(O)CC[C@H]2[C@@H]3CCC4=CC(=O)CC[C@]4(C)[C@H]3CC[C@@]21C` was tested, and the outcome was “inactive”. `CCCCC(CC)CO` (stereo unspecified) was tested, and the outcome was “inactive”. `CC(=O)O[C@]1(C(C)=O)CC[C@H]2[C@@H]3C=C(Cl)C4=CC(=O)[C@@H]5C[C@@H]5[C@]4(C)[C@H]3CC[C@@]21C` was tested, and the AC50 was 19.3 µM (active). With `COc1ccc(OC(F)(F)F)cc1CN[C@H]1CCCN[C@H]1c1ccccc1` the outcome was “inactive”. `CC(COCC(C)OC(=O)c1ccccc1)OC(=O)c1ccccc1` (stereo unspecified) was tested, and the outcome was “inactive”. In the case of `Cc1occc(=O)c1O`, the outcome is reported as “inactive”. For `O=C(O)c1[nH]n(-c2ccc(S(=O)(=O)O)cc2)c(=O)c1N=Nc1ccc(S(=O)(=O)O)cc1`, the outcome was “inactive”.

These molecules were tested on Vascular cell adhesion molecule 1 (VCAM1), VCAM1 (gene 7412) (assay: BSK_4H_VCAM1: BioMAP Diversity Plus: 4H Assay for Vascular cell adhesion molecule 1 (VCAM1) Biomarker Activity (AID 2283033;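 on outcome: cell-surface VCAM-1 protein measured by ELISA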)). Details: primary human endothelial cells (HUVEC); actives raise or lower the signal.
Procedure, shortened: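 Primary human umbilical vein endothelial cells were exposed to chemicals for 24 h, after which VCAM-1 was quantified by ELISA. Responses were fitted bidirectionally against DMSO as negative control and activity baseline.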
With `CS(=O)(=O)c1ccc([C@@H](C[C@H]2CCC(=O)C2)C(=O)Nc2cnccn2)cc1Cl` the outcome was “inactive”. For `O=C(O)CN(CC(=O)O)CC(=O)O`, the outcome was “inactive”. For `CC1(C)C(=O)NC(=O)N1CO`, the outcome was “inactive”. With `CC(C)c1cccc(C(C)C)c1NC(=O)NS(=O)(=O)c1cc(C(C)(C)O)co1` the outcome was “inactive”. For `CCCC(=O)O`, the outcome was “inactive”. In the case of `C=CCCCCCCCCCCCC`, the outcome is reported as “inactive”. With `CCCCC(CC)COP(=O)(OCC(CC)CCCC)OCC(CC)CCCC` (stereo unspecified) the AC50 was 6.21 µM (active). For `NC1CCCCC1`, the outcome was “inactive”. For `CC(=O)CC(c1ccccc1)c1c(O)c2ccccc2oc1=O` (stereo unspecified), the outcome was “inactive”. With `C=CCc1ccc(OC)c(OC)c1` the outcome was “inactive”. `CC(C)OC(=O)C(C)(C)Oc1ccc(C(=O)c2ccc(Cl)cc2)cc1` was tested, and the AC50 was 17 µM (active). In the case of `CCCCCCCCCC[N+](C)(C)[O-]`, the outcome is reported as “inactive”. `CCCCCCCC(=O)OC` was tested, and the outcome was “inactive”. `Oc1ccc(O)cc1` was tested, and the AC50 was 10.9 µM (active). `CSc1ccc(Oc2ccc(S(N)(=O)=O)cc2CN(C)C)cc1C` was tested, and the outcome was “inactive”. `CCc1cc(C2=C(C(=O)O)N(c3ccccc3C(F)(F)F)S(=O)(=O)c3ccccc32)cc2c1OCO2` was tested, and the outcome was “inactive”. `NCCOCCOCCN` was tested, and the outcome was “inactive”. With `S=c1[nH]c2ccccc2s1` the outcome was “inactive”. For `O=C(N[C@@H](c1ccccc1)[C@@H]1CCCCN1)c1cccc(C(F)(F)F)c1Cl`, the outcome was “inactive”. In the case of `O=C1CCCCC1`, the outcome is reported as “inactive”. For `Cc1ccc(C(C)(C)C)c(O)c1`, the outcome was “inactive”. `CCN(CC)CCOc1ccc(C(=C(Cl)c2ccccc2)c2ccccc2)cc1` was tested, and the AC50 was 11.6 µM (active). For `CC(=O)[C@@]1(O)CC[C@H]2[C@@H]3CCC4=CC(=O)CC[C@]4(C)[C@H]3CC[C@@]21C`, the outcome was “inactive”. For `CCCCC(CC)CO` (stereo unspecified), the outcome was “inactive”. In the case of `CC(=O)O[C@]1(C(C)=O)CC[C@H]2[C@@H]3C=C(Cl)C4=CC(=O)[C@@H]5C[C@@H]5[C@]4(C)[C@H]3CC[C@@]21C`, the outcome is reported as “inactive”. In the case of `COc1ccc(OC(F)(F)F)cc1CN[C@H]1CCCN[C@H]1c1ccccc1`, the outcome is reported as “inactive”. With `CC(COCC(C)OC(=O)c1ccccc1)OC(=O)c1ccccc1` (stereo unspecified) the outcome was “inactive”. `Cc1occc(=O)c1O` was tested, and the outcome was “inactive”. For `O=C(O)c1[nH]n(-c2ccc(S(=O)(=O)O)cc2)c(=O)c1N=Nc1ccc(S(=O)(=O)O)cc1`, the outcome was “inactive”.

These molecules were tested on Interferon-gamma inducible Protein 10 (IP10), CXCL10 (gene 3627) (assay: BSK_BE3C_IP10: BioMAP Diversity Plus: BE3C Assay for Interferon-gamma inducible Protein 10 (IP10) Biomarker Activity (AID 2283034)). Details: primary human bronchial epithelial cells; actives raise or lower the signal.
Procedure, shortened: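 Human primary bronchial epithelial cells were exposed to chemicals for 24 hours, after which IP-10 levels were measured by ELISA. Data were fitted bidirectionally against DMSO, which served as the negative control and activity baseline.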
With `CS(=O)(=O)c1ccc([C@@H](C[C@H]2CCC(=O)C2)C(=O)Nc2cnccn2)cc1Cl` the outcome was “inactive”. With `O=C(O)CN(CC(=O)O)CC(=O)O` the outcome was “inactive”. `CC1(C)C(=O)NC(=O)N1CO` was tested, and the outcome was “inactive”. In the case of `CC(C)c1cccc(C(C)C)c1NC(=O)NS(=O)(=O)c1cc(C(C)(C)O)co1`, the outcome is reported as “inactive”. With `CCCC(=O)O` the outcome was “inactive”. In the case of `C=CCCCCCCCCCCCC`, the outcome is reported as “inactive”. For `CCCCC(CC)COP(=O)(OCC(CC)CCCC)OCC(CC)CCCC` (stereo unspecified), the outcome was “inactive”. With `NC1CCCCC1` the outcome was “inactive”. `CC(=O)CC(c1ccccc1)c1c(O)c2ccccc2oc1=O` (stereo unspecified) was tested, and the outcome was “inactive”. With `C=CCc1ccc(OC)c(OC)c1` the outcome was “inactive”. `CC(C)OC(=O)C(C)(C)Oc1ccc(C(=O)c2ccc(Cl)cc2)cc1` was tested, and the outcome was “inactive”. In the case of `CCCCCCCCCC[N+](C)(C)[O-]`, the outcome is reported as “inactive”. `CCCCCCCC(=O)OC` was tested, and the outcome was “inactive”. For `Oc1ccc(O)cc1`, the outcome was “inactive”. `CSc1ccc(Oc2ccc(S(N)(=O)=O)cc2CN(C)C)cc1C` was tested, and the outcome was “inactive”. For `CCc1cc(C2=C(C(=O)O)N(c3ccccc3C(F)(F)F)S(=O)(=O)c3ccccc32)cc2c1OCO2`, the outcome was “inactive”. In the case of `NCCOCCOCCN`, the outcome is reported as “inactive”. `S=c1[nH]c2ccccc2s1` was tested, and the outcome was “inactive”. With `O=C(N[C@@H](c1ccccc1)[C@@H]1CCCCN1)c1cccc(C(F)(F)F)c1Cl` the AC50 was 33.5 µM (active). `O=C1CCCCC1` was tested, and the outcome was “inactive”. For `Cc1ccc(C(C)(C)C)c(O)c1`, the outcome was “inactive”. `CCN(CC)CCOc1ccc(C(=C(Cl)c2ccccc2)c2ccccc2)cc1` was tested, and the AC50 was 15.3 µM (active). In the case of `CC(=O)[C@@]1(O)CC[C@H]2[C@@H]3CCC4=CC(=O)CC[C@]4(C)[C@H]3CC[C@@]21C`, the outcome is reported as “inactive”. `CCCCC(CC)CO` (stereo unspecified) was tested, and the outcome was “inactive”. In the case of `CC(=O)O[C@]1(C(C)=O)CC[C@H]2[C@@H]3C=C(Cl)C4=CC(=O)[C@@H]5C[C@@H]5[C@]4(C)[C@H]3CC[C@@]21C`, the AC50 is reported as 33.4 µM (active). With `COc1ccc(OC(F)(F)F)cc1CN[C@H]1CCCN[C@H]1c1ccccc1` the outcome was “inactive”. `CC(COCC(C)OC(=O)c1ccccc1)OC(=O)c1ccccc1` (stereo unspecified) was tested, and the outcome was “inactive”. With `Cc1occc(=O)c1O` the outcome was “inactive”. For `O=C(O)c1[nH]n(-c2ccc(S(=O)(=O)O)cc2)c(=O)c1N=Nc1ccc(S(=O)(=O)O)cc1`, the outcome was “inactive”.
